# Reference: PubChem BioAssay AID493168 (National Center for Advancing Translational Sciences (NCATS), 2011)
# Records with an inconclusive call do not appear. Where a call stands in place of a potency, no number is given. Activity calls are given as the source filed them. The call rests on the fitted dose curve; in most records, active means well fitted inhibition curve with a large enough effect; inconclusive means small, poorly fitted or top-dose-only effect, or effect the other way; inactive means flat fitted curve, though single readings scatter.
# Biological target: Ubiquitin carboxyl-terminal hydrolase 2 (Homo sapiens) (UniProt O75604)
# Assay: Confirmation Assay for Inhibitors of Ubiquitin-specific Protease USP2a Using CHOP2 as the Reporter; further: nearly all actives have a fitted effect of over 55% in size
# Conditions: USP2 core, Ub-CHOP2 coupled reporter fluorescence; series mostly up to 38.3 µM
# Summary of the method: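 Ub-CHOP2 cleavage coupled to reporter activation was read by fluorescence after 60 min at RT, with 25 nM final Ub-CHOP2 and substrate. Enzyme (10 nM final USP2 core) first sat 30 min with compound; data were normalized to NEM and fitted to concentration-response curves.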
# Potency means the concentration at half of the fitted maximal effect.
# Sequence of Ubiquitin carboxyl-terminal hydrolase 2 (Homo sapiens) (O75604 whole entry, looked up): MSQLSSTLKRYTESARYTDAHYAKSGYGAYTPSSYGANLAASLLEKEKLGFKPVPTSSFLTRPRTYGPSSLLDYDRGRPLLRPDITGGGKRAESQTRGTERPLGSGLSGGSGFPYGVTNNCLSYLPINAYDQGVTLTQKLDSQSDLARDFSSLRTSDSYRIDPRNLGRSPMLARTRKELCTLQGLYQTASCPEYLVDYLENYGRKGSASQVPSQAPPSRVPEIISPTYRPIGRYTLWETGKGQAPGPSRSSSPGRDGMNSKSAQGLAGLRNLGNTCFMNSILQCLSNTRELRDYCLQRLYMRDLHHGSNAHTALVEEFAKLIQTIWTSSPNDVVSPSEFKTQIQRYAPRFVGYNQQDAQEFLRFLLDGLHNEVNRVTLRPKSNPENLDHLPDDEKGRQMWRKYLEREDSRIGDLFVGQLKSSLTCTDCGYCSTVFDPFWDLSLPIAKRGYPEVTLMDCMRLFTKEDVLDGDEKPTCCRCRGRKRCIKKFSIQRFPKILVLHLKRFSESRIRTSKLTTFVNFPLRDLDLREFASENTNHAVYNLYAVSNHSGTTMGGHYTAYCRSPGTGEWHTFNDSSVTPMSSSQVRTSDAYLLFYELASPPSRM
row,Compound,Potency
1,CNS(=O)(=O)c1cccc(C(=O)OCC(=O)c2cc(C)n(-c3ccc4c(c3)OCO4)c2C)c1,inactive
2,COc1ccccc1-n1c(SCC(=O)Nc2ccc(C)cc2)nc(O)cc1=O,inactive
3,CCN=C1SC(C(=O)Nc2cccc(OCC)c2)CC(=O)N1CC (stereo not given),inactive
4,CCOc1ccccc1N1C(=O)CC(Nc2ccc(N3CCOCC3)cc2)C1=O (stereo not given),inactive
5,Cc1ccc(SCC(=O)NCC(C)C)cc1,inactive
6,CC(C)(C)C1C=C(Sc2ccccc2)C(=O)O1 (stereo not given),inactive
7,CCOc1cc(N2CCOCC2)c(OCC)cc1NC(=O)Cc1cn2ccsc2n1,inactive
8,O=C(Nc1ncccc1Cl)c1cccc(F)c1,inactive
9,O=C(N/N=C/c1ccc(-c2ccc(S(=O)(=O)Nc3ncccn3)cc2)o1)c1cc2ccccc2cc1O,9.27 µM (active)
10,COc1cccc(N2C(=O)C3CCCN3C2c2ccc(N(C)C)cc2)c1 (stereo not given),inactive
11,COc1ccc(-n2c(SCC(=O)N3CCN(c4ccccc4)CC3)nc3c(c2=O)SCC3)cc1,inactive
12,CC(=O)Nc1ccc(NC(=O)C2CCCN(S(=O)(=O)c3ccc(Cl)cc3)C2)cc1 (stereo not given),inactive
13,Cc1nn(C)cc1CNC(=O)c1ccc(Br)o1,inactive
14,CCn1c(CN2CCOCC2)nnc1SCC(=O)Nc1ccc(C(C)=O)cc1,inactive
15,Cc1noc(/C=C/c2ccco2)c1S(=O)(=O)N1CCC(C(=O)N(C)Cc2ccccc2)CC1,14.7 µM (active)
16,Clc1ccc2c(N/N=C/c3ccc(Br)cc3)ccnc2c1,13.1 µM (active)
17,CCCCC(OC(=O)c1cc2occc2n1C)C(=O)NCC1CCCO1 (stereo not given),inactive
18,O=C(CSc1nc2ccccc2c(=O)n1CC1CCCO1)NCc1ccccc1 (stereo not given),inactive
19,C/C(=N/NC(=O)c1cc2ccccc2cc1O)C1C(=O)c2ccccc2C1=O,5.85 µM (active)
20,CCn1cc(C(=O)N2CCOCC2)c(=O)c2cc(S(=O)(=O)N(C)C)ccc21,inactive

row,Compound,Potency
1,CCc1cc2c(=O)c(-c3nc4ccccc4n3C)coc2c(CN2CCCCC2C)c1O (stereo not given),inactive
2,CCOC(=O)C(C)Sc1nnc(Cn2c(=O)sc3ccccc32)n1-c1ccccc1 (stereo not given),inactive
3,Cc1c(N=C/C=C2\N(C)c3ccccc3C2(C)C)c(=O)n(-c2ccccc2)n1C,inactive
4,COc1ccc(-c2cc(C(F)(F)F)nc(S(C)(=O)=O)n2)cc1,inactive
5,CCOc1cc(/C=C2\C(=O)N(c3nc(-c4ccc(Br)cc4)cs3)N=C2c2ccccc2)ccc1O,4.65 µM (active)
6,CC[n+]1c(/C=C/N(C)c2ccccc2)n(-c2ccccc2)c2ccc(-c3nc4ccccc4s3)cc21,13.1 µM (active)
7,CCn1c(COc2ccc(C)cc2)nnc1SCC(=O)Nc1ccc2c(c1)OCCO2,inactive
8,CCOc1cc(/C=C/c2nc3cc(C)c(C)cc3s2)ccc1OCC(=O)N1CCOCC1,inactive
9,COCCNCC(=O)N1CCCCCC1,inactive
10,COc1ccc(/C=C(\NC(=O)c2ccc(OC)c(OC)c2)C(=O)N2CCN(C)CC2)cc1,inactive
11,Cc1ccc(C2=[N+]([O-])C(C)N(O)C2(C)C)o1 (stereo not given),inactive
12,C[C@](N)(Cc1ccc(O)c(O)c1)C(=O)O,inactive
13,CC1=C(C(=O)OC(C)C)C(C)C(C(=O)OC(C)C)=C(C)N1,inactive
14,Cc1ccc(Nc2cc(C)nc(NCc3ccccc3)n2)cc1,inactive
15,CCO[C@H]1OC(C(=O)N2CCCCCCC2)=C[C@@H](c2ccc(C(F)(F)F)cc2)[C@@H]1CCCO,inactive
16,COc1cc(C)ccc1OCCOc1cc(C)ccc1Cl,inactive
17,COc1ccccc1C(=O)N1CCN=C1SC,inactive
18,CC1CCCC(NC(=O)C2N(CCCN3CCCC3)C(=O)C3C(C(=O)Nc4ccc(Cl)cc4)C4C=CC32O4)C1C (stereo not given),inactive
19,CCC(C)NC(=O)CSC1=Nc2ccccc2C2=NC(c3ccccc3)C(=O)N12 (stereo not given),inactive
20,O=C(COC(=O)/C=C/c1ccc(Cl)cc1)NC1CC1,inactive
